# Bioassay records: PubChem, National Center for Advancing Translational Sciences (NCATS)
# This is a sample that favours compounds with a hit; in the whole collection about 2.9% have one here.
# Pol kappa inh = DNA polymerase kappa (human) inhibition; Q9UBT6; purified Pol kappa, fluorescent DNA synthesis assay, 10 min; Potency, µM (series often up to 107 µM), for inactives: at the top dose activity, negative = inhibition, most hits filed as inhibitors; 0.53% of 400,000 active; AID 588579; also: potency is read from the fitted curve at half-maximal effect; % is scaled to controls: 0 for no effect and ±100 for the full control effect
#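 Kinetic fluorescence screen: compound preincubated 15 min RT with 10 nM enzyme; 50 nM substrate (final) initiates; reads at 0/10 min.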
# PI5P4Ka inh = PI5P4K alpha (human) kinase inhibition | P48426 | PI5P4Kalpha enzyme, ADP-Glo luminescence, 60 min; hits give low values | max response, % | 1.2% of 330,000 active | AID 652105; active = max response of -50% or lower; inconclusive = between -30% and -50%; inactive = -30% or higher; also: value at the top dose of about 77 µM; % is scaled to controls: 0 for no effect and ±100 for the full control effect
# Target sequence (P48426 whole entry, looked up): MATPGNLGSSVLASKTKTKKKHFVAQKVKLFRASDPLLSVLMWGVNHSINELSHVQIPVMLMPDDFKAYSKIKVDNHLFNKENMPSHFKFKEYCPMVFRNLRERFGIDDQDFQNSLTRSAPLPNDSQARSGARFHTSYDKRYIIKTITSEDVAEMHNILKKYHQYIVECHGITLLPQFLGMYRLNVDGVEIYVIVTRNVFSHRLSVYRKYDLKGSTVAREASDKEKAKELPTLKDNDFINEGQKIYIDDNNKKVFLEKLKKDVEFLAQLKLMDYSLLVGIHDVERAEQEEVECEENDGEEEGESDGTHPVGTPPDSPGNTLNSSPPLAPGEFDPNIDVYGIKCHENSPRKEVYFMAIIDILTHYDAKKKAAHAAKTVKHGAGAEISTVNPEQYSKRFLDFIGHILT
#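 Controls without substrate or without enzyme flank wells where PI5P4Kalpha converts substrate using 5 microM ATP (final). Incubation lasts 60 minutes at room temperature; ADP formed is read by ADP-Glo luminescence.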
# ALOX12 inh = blocks human arachidonate 12S-lipoxygenase; Potency, µM (top dose mostly 108 µM), for inactives: at the top dose activity change, negative = inhibition, hits mostly inhibitors; P18054; 1.1% of 580,000 active; purified 12hLO, xylenol orange hydroperoxide absorbance; also: potency is read from the fitted curve at half-maximal effect; % is scaled to controls: 0 for no effect and ±100 for the full control effect
#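 Hydroperoxide product was detected by ferrous iron/xylenol orange as the 573 to 405 nm absorbance ratio. Arachidonic acid at 40 uM (final) was turned over for 30 min at room temperature by 150 nM human 12hLO, pH 7.0 Hepes buffer, after 15 min compound preincubation.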
# Pol beta inh = inhibitors of human DNA polymerase beta. P06746. Pol beta primer extension/strand displacement, fluorescence kinetic. Potency, µM (top dose mostly 114 µM), for the others: top-dose activity change, negative = inhibition, usual class: inhibitors. 1.3% of 340,000 active. AID 485314; also: potency is read from the fitted curve at half-maximal effect; % is scaled to controls: 0 for no effect and ±100 for the full control effect
#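 Pol beta (10 nM) was preincubated with compound for 15 min at room temperature. The reaction was then started with 50 nM substrate and read immediately and after a further 10 min at room temperature.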
# Pol eta inh = inhibitors of human DNA polymerase eta. AID 588591. Q9Y253. 1.2% of 390,000 active. Potency, µM (doses to about 114 µM), without a hit: at the top dose activity change, negative = inhibition, usual class: inhibitors. recombinant Pol eta, fluorescent DNA replication assay; also: potency is read from the fitted curve at half-maximal effect; % is scaled to controls: 0 for no effect and ±100 for the full control effect
#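 Fluorescent replication assay: 50 nM final substrate added after a 15 min room-temperature compound preincubation with 10 nM enzyme. Signal taken at 0 min and again at 10 min.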
# Pol iota inh = blocks human DNA polymerase iota activity. AID 588590. Pol iota fluorescent replication assay, 10 min. Q9UNA4. 1% of 390,000 active. Potency, µM (top dose mostly 115 µM), for inactives: top-dose activity, negative = inhibition, usual class: inhibitors; also: potency is read from the fitted curve at half-maximal effect
#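 Pol iota at 10 nM preincubated 15 min with compounds at room temperature; reaction started with fluorescent substrate, 50 nM final. Fluorescence read kinetically at 0 and 10 min; buffer-only wells as negative control.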
# * = called active by the depositor; ? = inconclusive; . = no result given; ! = a repeat was not active; [ ] = dose if it differs, or a comment. Unless noted, calls follow the shape of the dose curve; as a rule, active = well fitted inhibition curve with a large enough effect; inconclusive = small, poorly fitted or top-dose-only effect, or another doubt; inactive = no such curve, though single readings can be large or run the other way.
SMILES,Pol kappa inh,PI5P4Ka inh,ALOX12 inh,Pol beta inh,Pol eta inh,Pol iota inh
c1ccc(CCNc2nc(-c3c[nH]c4ccccc34)cs2)cc1,.,.,44.7µM*,.,.,.
Fc1ccc(CN2CCCCCC2)c(F)c1,0.0%,-3.4,?,1.1%,-7.7%,32.2%
CCCNC(=O)CCC(=O)NC(C)c1cccc(Cl)c1 (centres undefined),.,.,7.6%,.,.,.
COc1ccc(-c2cn3c(n2)CO[C@@H](CNCc2ccc(Cl)cc2)C3)cc1,.,.,8.91µM*,.,.,.
CCOc1ccc(CN(Cc2ccccc2)Cc2cc(=O)n3ccc(C)cc3n2)cc1,.,.,6.5%,.,.,.
COc1cccc(/C=C2\SC(=S)N(CCCC(=O)Nc3ccc(C(=O)O)cc3)C2=O)c1,-8.2%,-7.0,-28.2%,20.2%,?,-25.1%
CC1(CC(=O)N/N=C/c2ccc(-c3ccc(C(=O)O)cc3)o2)OCCO1,-0.5%,.,16.0%,0.6%,-21.6%,-5.0%
NCc1ccccc1-c1cccs1,.,.,14.8%[12.5 µM],.,.,.
COc1ccc(NC(=O)/C=C/c2ccc3ccccc3n2)c(OC)c1,.,.,1.6%,.,.,.
COC(=O)C1=C(C)N(Cc2ccccc2)C(=S)N[C@H]1c1ccccc1,8.6%,3.5,?,-20.8%,-16.8%,5.3%
Cc1nn(-c2ccc(C(C)C)cc2)c(C)c1[C@@H]1C=C[C@@H](NC(=S)NC2CCCCC2)C1,.,.,39.8µM*,.,.,.
COc1ccc2cc(C(=O)CS(=O)(=O)c3ccccc3)c(=O)oc2c1,-3.4%,-0.5,-6.6%,12.9%,-5.1%,28.6%
Fc1ccc(NC(=S)NCCc2c[nH]c3ccccc23)cc1,.,.,-27.1%,.,.,.
O=C(O)CCN1C(=O)/C(=C\c2cccc(OCC(=O)Nc3ccc(Cl)cc3)c2)SC1=S,?,-6.9,?,56.2µM*,0.8%,?
CC(NC(=O)/C(C#N)=C/c1ccc(OCC(=O)O)cc1)c1ccccc1 (centres undefined),-17.1%,-1.7,122.9%,-13.2%,17.8µM*,?
O=C(O)c1ccc(-n2cc(-c3cc4ccccc4oc3=O)[nH]c2=S)cc1,-10.5%,-21.5,31.6µM*,-3.5%,?,105.4%
CC(O)C(C)O (centres undefined),.,.,12.0%[176 µM],.,.,.
COc1cc(CNc2ccc(O)cc2)cc(Br)c1OCc1ccccc1F,-36.4%,0.8,.,-29.1%,-17.1%,28.2µM*
CC(C)(C)OC(=O)N1CCC(c2cc(=O)n3[nH]cc(C(=O)Nc4ccc(F)c(Cl)c4)c3n2)CC1,-11.0%,9.7,-19.2%,-20.8%,-0.8%,?
N#Cc1ccc(Nc2nc(-c3ccccc3)cs2)cc1,.,20.8,?,.,.,.
O=C(CCl)N1c2ccccc2Sc2ccc3ccccc3c21,.,0.1,.,.,14.1µM*,.
O=[N+]([O-])c1cc(Cc2ccccc2)cc(C=Nc2ccc(N3CCOCC3)cc2)c1O,-19.3%,-50.7*,.,-0.5%,?,0.4%
O=C(O)CSc1ncnc2scc(-c3ccc(Br)cc3)c12,-15.8%,-66.5*,11.5%,-28.7%,7.8%,38.1%
CS(=O)(=O)c1cccc(C(=O)N2CCCCC2)c1,.,.,22.7%,.,.,.
CC1CSc2ccc(S(=O)(=O)NC3CCN(Cc4ccccc4)CC3)cc2NC1=O (centres undefined),.,.,-0.4%,.,.,.
SMILES,Pol kappa inh,PI5P4Ka inh,ALOX12 inh,Pol beta inh,Pol eta inh,Pol iota inh
COc1cc(OC)cc(OC(=O)c2ccc3c(=O)n4c(nc3c2)CCC4)c1,-25.1%,-22.9,3.7%,.,39.8µM*,39.8µM*
CSc1ccc(/C=N/Nc2nc(C)cc(C)n2)cc1,-20.2%,-7.1,1.6%,?,-17.4%,140.5%
CCOc1ccc2oc(C(=O)NC(c3ccc(F)cc3)c3nccn3C)c(C)c2c1 (centres undefined),.,.,-3.3%,.,.,.
CCSc1nc(O)cc(=O)[nH]1,-4.2%,-2.4,-4.3%,46.8%,?,-25.8%
COc1ccc(NC(=O)c2cc3c(-c4ccc(OC)c(OC)c4)nn(C)c3s2)cc1OC,?,0.4,-28.7%,28.2µM*,?,?
CCCCCCCCCCSCCC(=O)O,.,.,39.8µM*,.,.,.
Cc1nnc2ccc(-c3ccc(NC(=O)c4ccco4)cc3)nn12,0.4%,-15.1,2.7%,17.8µM*,?,-24.4%
N#Cc1nc(-c2ccc(S(=O)(=O)N3CCOCC3)cc2)oc1N1CCCCCC1,.,.,9.2%,.,.,.
CCOc1cc(C(c2c(O)nc(SC)[nH]c2=O)c2c(O)nc(SC)[nH]c2=O)ccc1O,-2.7%,?,1.4%,.,-13.0%,?
CC(=O)c1sc(N/N=C\c2c(O)ccc3ccccc23)nc1C,-4.1%,-52.9*,39.8µM*,.,-13.6%,?
Cc1cc(C)cc(NC(=O)c2sc3nc(-c4cc5ccccc5oc4=O)[nH]c(=O)c3c2C)c1,-13.3%,.,5.2%,-6.4%,-11.6%,7.3%
CC(=O)Nc1ccc2c(c1)-c1ccc(F)cc1C2,-5.7%,9.1,?,.,-6.5%,-2.7%
CS(=O)(=O)NC[C@H]1Cn2c(-c3ccc(F)cc3)cnc2CO1,.,.,-1.3%[176 µM],.,.,.
S=C(NCc1ccc2[nH]c3c(c2c1)CCCC3)Nc1ccccc1,-5.1%,6.5,39.8µM*,3.3%,-12.6%,13.3%
O=C(NCc1ccco1)c1nn2c(C(F)(F)F)cc(-c3cccs3)nc2c1Br,-9.6%,-10.9,316.8%,89.1µM*,-15.3%,5.1%
Cc1[nH]n(-c2ccccc2)c(=O)c1/C=N/NC(=O)c1cccc(F)c1,-0.3%,-3.9,35.5µM*,-19.4%,-12.0%,-21.3%
